The list is not random: actives were taken first. Their share in the collection is about 4.1%.
NALP1 yeast inh – inhibitors of NALP1 inflammasome in yeast; hit rate 0.61% among 280,000; S. cerevisiae NALP1/ASC/caspase-1 growth, X-gal OD620, 72 h; AID 2071; inhibition, % at 10 µM; in the data active means inhibition mostly above about 24%, no sharp cut-off; inactive means mostly below about 32%
TIM10 inh – growth inhibitors of TIM10 yeast strain; S. cerevisiae TIM10 strain growth, BacTiter-Glo luminescence, 24 h; inhibition, % at 10 µM; hit rate 1.4% among 330,000; AID 463195;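 active means inhibition of 40% or more at the single tested concentration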;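 further: wild-type TIM10 isogenic control strain grown at permissive 25 °C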
tim10-1 inh – growth inhibitors of tim10-1 mutant yeast; S. cerevisiae tim10-1 ts strain growth, BacTiter-Glo, 24 h; hit rate 2.2% among 330,000; inhibition, % at 20 µM; AID 463190;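 active means inhibition of at least 40%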;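 further: mutant grown at 25 °C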
tim23-1 inh – inhibits growth of tim23-1 mutant yeast; inhibition, % at 20 µM; S. cerevisiae tim23-1 growth, BacTiter-Glo luminescence, 24 h; AID 463212; hit rate 1.3% among 330,000;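 active means growth inhibition of the mutant yeast at or above 50%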;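 further: temperature-sensitive mutant grown at 25 °C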
NALP3 yeast inh – NALP3 inhibition in yeast; Yeast reconstituted NLRP3/ASC/caspase-1, beta-gal luminescence, 24 h; inhibition, % at 10 µM; hit rate 0.39% among 330,000;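 active means inhibition of 50% or more; inactive means inhibition below 50%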
tim10-1 conf – tim10-1 yeast growth inhibition, confirmed. shares compounds with tim10-1 inh. S. cerevisiae tim10-1 ts strain growth, BacTiter-Glo, 24 h. inhibition, % at 20 µM. hit rate 56% among 7,400. AID 463213;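 active means inhibition of yeast growth at or above a set limit in either of two repeat tests at 20 µM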;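 further: tim10-1 mutant grown at permissive 25 °C to find synthetic lethal compounds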
Large screens that a line does not name were inactive (follow-up assays come after a bar, where shown).

O=C(c1ccc(Cl)c(S(=O)(=O)N2CCCCC2)c1)N1CCN(Cc2ccccc2)CC1	none
CC(C)(C)NC(=O)CCC1COc2ccccc2O1 (stereo unspecified)	none
C=CCOC(=O)C(C#N)c1nc2ccccc2nc1N1CCCC1 (stereo unspecified)	tim10-1 inh 40.6 | tim10-1 conf inactive
CN(CCN(C)C(C)(C)C)C(=O)C(c1ccccc1)c1ccccc1	none
CCSc1nnc(-c2ccncc2)o1	none
Cc1ccc(N(CC(=O)Nc2cc(C)cc(C)c2)S(=O)(=O)c2c(C)noc2C)cc1	none
CCOC(=O)c1nnn2c1nc(Nc1cccc(C(F)(F)F)c1)c1ccccc12	none (no result: NALP1 yeast inh)
COc1ccc(/C(C)=N/OCC(=O)Nc2nc3ccccc3s2)cc1	tim10-1 inh 42 | tim10-1 conf 29
O=C(Nc1ccc2oc(=O)ccc2c1)c1cc2ccccc2o1	none
COc1ccc(/C=C/C(=O)OCC(=O)NC2CCCC2)cc1	none (no result: NALP1 yeast inh)
Cc1cccc(C)c1OCc1cc(C(=O)N(Cc2c(C)nn(C)c2C)C2CC2)no1	none
COc1ccc(NC(C)=O)cc1S(=O)(=O)N1CCN(Cc2cccs2)CC1	none (no result: NALP1 yeast inh)
COC(=O)CSc1nnc(Cc2ccccc2)n1-c1ccc(C)cc1	tim10-1 inh 41.0 | tim10-1 conf inactive
CSc1ccc(/C=C/C(=O)NC(=O)c2ccccc2O)cc1	none
Cc1cc(C)n(-c2cc(C(C)(C)C)nc3c(-c4ccc(Cl)cc4)cnn23)n1	none | tim10-1 conf inactive
CC(=O)Nc1ccc(NC(=O)c2nc(S(=O)(=O)Cc3cccc(C)c3)ncc2Cl)cc1	none
C/C(=N\NC(=S)NC(C)C)c1ccccc1OC(F)F	tim10-1 inh 41.5 | tim10-1 conf 30.3
COc1ccc(S(=O)(=O)N/N=C(/C)c2ccc(Cl)cc2)cc1	tim10-1 inh 52.1 | tim10-1 conf 43.6
CCOC(=O)C1CCN(c2ccc([N+](=O)[O-])c(C(C)=O)c2)CC1	none
Cc1cc(C(=O)N2CCN(C(c3ccccc3)c3ccccc3)CC2)no1	tim10-1 inh 41 | tim10-1 conf inactive
COc1ccccc1OCCNC(=O)c1ccc(Br)cc1	none
c1ccc(-c2cc3ccccc3[nH]2)cc1	none
O=C(CNc1ccc2ccccc2c1)N/N=C/c1ccc([N+](=O)[O-])o1	tim10-1 inh 47 | tim10-1 conf 41
O=C(Nc1ccc(Cl)c(Cl)c1)c1ccccc1	none (no result: NALP1 yeast inh)
Cc1ccc(C(=O)O/N=C(/c2nonc2N)N(C)C)cc1	tim10-1 inh 67 | tim10-1 conf 62
CCCN1C(C)C(C(=O)OCC)=CN(Cc2cccc(I)c2)S1(=O)=O (stereo unspecified)	none (no result: NALP1 yeast inh, NALP3 yeast inh)
O=C1/C(=C/c2ccc([N+](=O)[O-])cc2)C=C(c2ccccc2)N1c1ccc(O)cc1	tim10-1 inh 41 | tim10-1 conf 37
COc1cccc(C(=O)Nc2ccc(-n3nncc3C(C)(C)C)cc2)c1	none
CCOc1ccc2c(c1)-c1c(ssc1=S)C(C)(C)N2C(=O)CSC1=NCCS1	none
Brc1ccccc1-c1nnc2sc(-c3ccc4c(c3)OCCO4)nn12	tim10-1 inh 48.8 | tim10-1 conf inactive
CCCCN1c2ccccc2N(CCCO)c2cc(C)nnc21	tim10-1 inh 45 | tim10-1 conf inactive
Cn1c2ccccc2c(=O)c2ccc(C#CC3(N)CCCCC3)cc21	tim10-1 inh 45 | tim10-1 conf 36
Cc1ccc(S(=O)(=O)N(C(=O)c2ccncc2)c2ccc(OC(=O)c3ccncc3)c3ccccc23)c(C)c1	tim10-1 inh 48.0 | tim10-1 conf 32.4
NC(=O)C1(N2CCCCC2)CCN(C(=S)Nc2ccc(F)c(Cl)c2)CC1	none
COc1ccccc1NC(=O)NCC1CC1(Cl)Cl (stereo unspecified)	none
CCOC(=O)N1CCC(n2c(SCC(=O)NCc3ccccc3)nc3ccccc3c2=O)CC1	tim10-1 inh 43.4 | tim10-1 conf inactive
O=C(/C=C/c1cccc([N+](=O)[O-])c1)NCCSCc1ccc(Cl)cc1Cl	tim10-1 inh 42.0 | tim10-1 conf 35.4
CC1CCN(C(=O)c2ccc3c(Cl)c4c(nc3c2)CCCC4)CC1	tim10-1 inh 47.4 | tim10-1 conf 40.0
O=[N+]([O-])c1ccc(NC(=S)N2CCc3ccccc3C2)cc1	tim10-1 inh 41 | tim10-1 conf inactive
Cc1sc(NC(=O)C2C3CCC(O3)C2C(=O)O)nc1-c1ccc(CC(C)C)cc1 (stereo unspecified)	tim10-1 inh 41 | tim10-1 conf inactive
CCOC(=O)CSc1nnc(-c2ccoc2C)n1-c1ccc(C)cc1	none
CCc1ccc(NC(=O)C/C(C)=N/NC(=O)COc2ccc(C)cc2Br)cc1	tim10-1 inh 45.0 | tim10-1 conf inactive
CC[C@]1(c2ccccc2C)ON(c2ccccc2C(F)(F)F)C1=O	none (no result: NALP1 yeast inh)
COc1cccc(CNC(=O)CCCn2nc(C)c3c(C)n(-c4ccc(C)cc4)nc3c2=O)c1OC	tim10-1 inh 44.9 | tim10-1 conf inactive
COc1ccccc1CNC(=O)CSC(=S)N1CCCC1	none (no result: NALP1 yeast inh)
CSc1ccccc1NC(=O)COC(=O)CCc1ccccc1	none
O=C(CN1CCN(S(=O)(=O)c2ccc(Cl)cc2)CC1)Nc1ccc2c(c1)CCC2	tim10-1 inh 50.1 | tim10-1 conf 39.9
Cc1ccc(-c2csc(N3CCN(c4cc5c(cc4Cl)nc(C)n5CCN4CCCCC4)CC3)n2)cc1	tim10-1 inh 40.5 | tim10-1 conf inactive
CCOC(=O)c1ccc(/C=C2/C=C(c3ccccc3)N(c3ccc(Cl)c(C(=O)O)c3)C2=O)cc1	none
COC(=O)CC1COc2ccccc2N1S(=O)(=O)c1ccc(OC)cc1 (stereo unspecified)	none
CCc1nc(Nc2ccccc2OC)c2oc3ccccc3c2n1	tim10-1 inh 42.1 | tim10-1 conf inactive
O=C(Nc1cccc(O)c1)c1ccc(C(F)(F)F)cc1	none
COc1ccc(C(CNC(=O)c2ccc(Cl)c(NC(=O)c3cccs3)c2)N2CCCC2)cc1 (stereo unspecified)	none (no result: NALP1 yeast inh)
c1ccc(Nc2cccc(Nc3ccccc3)c2)cc1	tim10-1 inh 54 | tim10-1 conf 76
COc1cc(/C=C/c2cc(C(=O)O)c3ccccc3n2)cc(OC)c1O	none
O=C(C(Cc1ccccc1)n1cccc1)N1CCN(Cc2ccccc2)CC1 (stereo unspecified)	tim10-1 inh 42.4 | tim10-1 conf inactive
COc1ccc(-n2c(Cc3cccn3C)nnc2SCC(=O)Nc2ccc(Cl)cc2)cc1	tim10-1 inh 41.8 | tim10-1 conf inactive
COc1ccccc1OCCNC(=O)Nc1ccc(Br)cc1	tim10-1 inh 40.3 | tim10-1 conf 31.1
CN(C)S(=O)(=O)N1CCN(c2cc(Cl)ccc2Cl)CC1	tim10-1 inh 43.2 | tim10-1 conf inactive

Source: PubChem BioAssay
